Bioassay records (PubChem)
hcGAS lum = human cGAS inhibition | hit rate 0.081% among 290,000 | recombinant h-cGAS, ATP depletion, Kinase-Glo luminescence | inhibition, % at 12.5 µM | Q8N884
Target sequence (Q8N884 whole entry, looked up): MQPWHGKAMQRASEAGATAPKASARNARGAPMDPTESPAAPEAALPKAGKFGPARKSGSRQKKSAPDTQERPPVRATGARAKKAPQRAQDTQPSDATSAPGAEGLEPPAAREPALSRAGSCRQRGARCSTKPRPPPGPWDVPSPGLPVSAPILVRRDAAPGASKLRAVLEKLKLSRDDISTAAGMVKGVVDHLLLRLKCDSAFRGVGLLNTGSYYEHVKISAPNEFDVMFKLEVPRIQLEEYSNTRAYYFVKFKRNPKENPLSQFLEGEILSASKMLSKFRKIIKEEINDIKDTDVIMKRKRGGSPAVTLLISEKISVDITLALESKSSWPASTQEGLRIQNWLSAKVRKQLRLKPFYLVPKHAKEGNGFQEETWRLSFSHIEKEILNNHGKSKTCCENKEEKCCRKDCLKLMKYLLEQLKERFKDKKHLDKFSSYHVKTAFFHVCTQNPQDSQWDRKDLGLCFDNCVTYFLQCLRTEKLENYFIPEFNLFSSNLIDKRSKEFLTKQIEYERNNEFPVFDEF
NPYLR7 ag = mosquito NPYLR7 agonism; HEK293T NPYLR7/Galpha15, GCaMP6s calcium fluorescence; activation, % at 10 µM; hit rate 0.15% among 270,000; in the data active means activation above about 40%
mcGAS inh = inhibitors of mouse cGAS. AID 1259399. hit rate 0.15% among 160,000. inhibition, % at 12.5 µM. recombinant cGAS, Kinase-Glo ATP depletion luminescence
Of the large screens only hits and unclear results are named; the others gave an inactive call; ! = a repeat was not active. Most compounds without a hit are left out; they make up all but 0.24% or so of the library. Unless noted, no stated cut-off is given here; in the data, active means inhibition above about 40%; inactive means the rest.

COc1cccc(-c2nc3ccc(Br)cn3c2NCc2ccccc2)c1	mcGAS inh 89.4!
COCCNS(=O)(=O)c1ccc(OC)c(N2CCN(S(=O)(=O)c3cccc(Cl)c3Cl)CC2)c1	none
COc1cc(C=C2N=C(c3ccc4c(c3)OCO4)OC2=O)cc2c1OCCO2	NPYLR7 ag 97 (no result: mcGAS inh)
CC1=NC2=C(C(=O)CC(C)(C)C2)C(c2ccc([N+](=O)[O-])cc2)C1C(=O)OC1CCCCC1 (centres undefined)	none
COc1ncc(CN(C)Cc2noc(C)n2)cn1	none (no result: mcGAS inh)
CCCC(C(=O)O)N1C(=O)/C(=C/c2ccc(O)cc2)SC1=S (centres undefined)	NPYLR7 ag 79
N=C(N)c1ccc(OCCCCCOc2ccc(C(N)=O)cc2)cc1	none
NC(=S)NN=C(C(=O)c1ccccn1)c1ccccn1	none (no result: mcGAS inh)
O=C1C(Cl)=C(N2CCOCC2)C(=O)N1c1ccc(Cl)c(Cl)c1	mcGAS inh 50
N=C1/C(=C\c2ccc(Br)o2)C(=O)N=C2SC(Cc3cccs3)=NN12	none (no result: mcGAS inh)
COc1ccc(-c2onc3c2CCC3)cc1NC(=O)c1cc(C)nn1C	none
COc1ccc2c(c1OC)C(=O)OC2NC(N)=O (centres undefined)	none
CCOC(=O)C1CCCN(CC(=O)N2N=C(c3ccccc3Cl)CC2c2ccc3c(c2)OCO3)C1 (centres undefined)	none
CCCn1ccc2ccc(NC(=O)Cc3csc(C(C)C)n3)cc21	none
Nc1ncnc2c1ncn2C1OC(COP(=O)(O)OP(=O)(O)OP(=O)(O)OP(=O)(O)OCC2OC(n3cnc4c(N)ncnc43)C(O)C2O)C(O)C1O (centres undefined)	none
Cc1cc(O)c(CN2CCN(CCO)CC2)c2c1C(=O)/C(=C/c1cccc(Br)c1)O2	none
CCS(=O)(=O)Oc1cccc(CN(Cc2ccco2)C(=O)c2cccc(OC)c2)c1	none
COc1cc(CNCCN(C)C)cc2c1OCO2	none
CCN1CCN(Cc2c(O)cc(C)c3c2O/C(=C\c2ccco2)C3=O)CC1	NPYLR7 ag 65
O=C(O)CN1C(=O)/C(=C/c2c(F)cccc2Cl)SC1=S	none
CN(CC(=O)Nc1ccc(F)cc1)C(=O)c1nn(-c2ccccc2)c2c1CCC2	none
O=c1oc2ccc3ccccc3c2cc1-c1nnc(Nc2ccc(Br)cc2)s1	none (no result: mcGAS inh)
Cc1cccc(S(=O)(=O)NCCc2cn(Cc3ccc(Cl)cc3)c3ccccc23)c1	none (no result: mcGAS inh)
COCc1c(Br)c(C)nc(OCC(=O)N/N=C\c2cc(I)c(O)c(OC)c2)c1C#N	none
COCc1cc(C)nc(OCC(=O)N/N=C\c2cc(I)c(O)c(I)c2)c1C#N	mcGAS inh 57.9
Cc1cc(C=C2Sc3ccccc3N2C)cc(C)[n+]1Cc1ccncc1	NPYLR7 ag 51
O=C(C1=NN(c2ccccc2)C2C(=O)N(c3ccccc3)C(=O)C12)c1ccccc1 (centres undefined)	NPYLR7 ag 64.5
CCOC(=O)Cc1cnc(C)[nH]c1=O	none
CN(c1ccccc1)S(=O)(=O)c1cccc(NC(=O)CCl)c1	mcGAS inh 55
S=c1[nH]nc(-c2sc3ccccc3c2Cl)o1	hcGAS lum 50!, mcGAS inh 47
CCN1C(=CC=Cc2sc3ccccc3[n+]2CC)Sc2ccccc21	none (no result: mcGAS inh)
OC[C@H]1O[C@@H](n2cnc3c(NCc4ccco4)ncnc32)[C@H](O)[C@@H]1O	none
O=C(CN1CCc2ccccc2C1)NCC1CCN(c2ccccc2)C1 (centres undefined)	none (no result: mcGAS inh)
O=C1C(Sc2ncn[nH]2)=CC(=NS(=O)(=O)c2ccccc2)c2ccccc21	mcGAS inh 51
O=C1/C(=C/c2ccco2)Oc2c1ccc(O)c2CN1CCN(CCO)CC1	none
COc1cc(OC)c(OC)cc1CO	none
CCN1c2ccccc2Sc2cc(C=O)ccc21	none (no result: mcGAS inh)
CCOC(=O)C1CCCN(CC(=O)N2N=C(c3ccccc3Cl)CC2c2ccc(Cl)cc2)C1 (centres undefined)	NPYLR7 ag 42
Nc1ccc(/C=C/c2nc3ccccc3o2)cc1	none
C=c1[nH]n(-c2ccccc2)c(=O)c1=CC=C1N(C)c2ccccc2C1(C)C	none (no result: mcGAS inh)
COCc1c(Br)c(C)nc(OCC(=O)N/N=C\c2cc(I)c(O)c([N+](=O)[O-])c2)c1C#N	mcGAS inh 83.0
COc1cc(-c2cc(=O)c3c(O)c(OC)c(OC)c(OC)c3o2)cc(OC)c1OC	none (no result: mcGAS inh)
O=C1/C(=C/N2CCC3(CC2)OCCO3)Oc2cc(O)ccc21	none
CNc1nc2cnc(-c3ccc(OC)c(OC)c3)cc2n1Cc1ccccc1	none
O=C(c1cnccn1)N1CCc2[nH]c3c(Cl)cc(Cl)cc3c2C1	none
COCC(=O)N1CCc2[nH]c3c(Cl)cc(Cl)cc3c2C1	hcGAS lum 48.2, mcGAS inh 95.8
COc1cn(CC(=O)Nc2cccc(C(F)(F)F)c2)c(CSc2nc(C)cs2)cc1=O	none
COc1ccc(C2=NN(C(=O)CN3CCOCC3)C(c3nc4ccccc4[nH]3)C2)cc1 (centres undefined)	NPYLR7 ag 52
CC(=O)[C@@H]1SC(=N)C(C#N)[C@H]1c1cccs1 (some centres undefined)	none
COc1cc(C(=O)C=Cc2cc(OC)c(O)c([N+](=O)[O-])c2)ccc1O	none (no result: mcGAS inh)
